In PubChem BioAssay AID588689 (Southern Research Specialized Biocontainment Screening …, 2011):
Out of some 340,000 compounds screened, about 1,000 (0.29%) were called active. These entries were drawn from the full list. Measured potencies and affinities stand elsewhere. Values without a mark were called inactive. No stated cut-off is given here; in the data, inconclusive means inhibition above about 29% without an active follow-up result; inactive means below that.

Target: Genome polyprotein (Dengue virus type 2 (strain 16681-PDK53)) (UniProt P29991)
Test: flavivirus cap methylation enzyme inhibition – biochemical, confirmation dose response, primary screen (AID 588689)
Conditions: Dengue-2 NS5 methyltransferase capping enzyme assay, at 25 µM, stronger effect = higher value

Row | SMILES | inhibition
1 | Cc1c(C(=O)c2ccc(Cl)c(Cl)c2)cnc2cc3c(cc12)OCO3 | 0.78%
2 | Nc1c(C(=O)O)sc2nc(-c3ccccc3)cc(-c3ccccc3)c12 | -27%
3 | Nc1c(C(=O)O)sc2nc(-c3ccccc3)cc(-c3ccc(F)cc3)c12 | -4.6%
4 | CCOC(=O)CC1COc2ccccc2N1C(=O)c1cccc([N+](=O)[O-])c1 (configuration not stated) | -0.68%
5 | CCOc1ccc(N2C(=O)CC(N(Cc3ccco3)C(=O)CCC(=O)O)C2=O)cc1 (configuration not stated) | -7.79%
6 | Cc1c(C(=O)OCC(=O)NC2CC2)oc2ccc(Br)cc12 | 4.33%
7 | CNCc1ccccc1Sc1cc(O)ccc1O | -2.55%
8 | CNCc1ccccc1Sc1cccc(O)c1 | -3.83%
9 | Cc1cc(NC(=O)CSc2ccccn2)cc(NC(=O)CSc2ccccn2)c1 | -6.51%
10 | O=C(O)c1ccc(Cl)c(S(=O)(=O)Nc2ccccc2Cc2ccccc2)c1 | -0.83%
11 | O=C(O)c1cccc(NS(=O)(=O)c2ccc(Oc3ccc(S(=O)(=O)Nc4cccc(C(=O)O)c4)cc3)cc2)c1 | 13.8%
12 | O=C1c2ccccc2C(=O)c2cc(S(=O)(=O)Nc3ccccc3)ccc21 | -0.73%
13 | O=C(O)c1cccc(NS(=O)(=O)c2ccc3c(c2)C(=O)c2ccccc2C3=O)c1 | 16.2%
14 | O=C(O)c1ccc(NS(=O)(=O)c2cc(Cl)ccc2Cl)cc1 | -2.78%
15 | O=C(O)c1cccc(S(=O)(=O)Nc2ccc(-c3ccccc3)cc2)c1 | -3.98%
16 | O=C(O)c1ccc(Cl)c(S(=O)(=O)Nc2ccc(S(=O)(=O)N3CCCC3)cc2)c1 | -5.16%
17 | O=C(O)c1ccc(F)c(S(=O)(=O)Nc2ccccc2Cl)c1 | 4.09%
18 | CC1(C)C2CCC1(CS(=O)(=O)NCc1ccc(C(F)(F)F)cc1)C(=O)C2 (configuration not stated) | -2.61%
19 | CCOC(=O)N1CCN(Cc2nc3ccc([N+](=O)[O-])cc3c(=O)n2-c2ccc(OC)cc2OC)CC1 | -7.83%
20 | Cc1ccc(C2(C)NC(=O)N(CC(=O)NNC(=O)c3cc(C)oc3C)C2=O)cc1 (configuration not stated) | -2.16%
21 | CC1CC1C(=O)N(C)CC(=O)Nc1ccccc1Br (configuration not stated) | -5.16%
22 | Cc1cc(C(=O)OC(C)C(=O)NC2CCCCC2)c(C)o1 (configuration not stated) | 3.67%
23 | O=C(NC1CC2CCCC(C1)N2CC(=O)N1CCCc2ccccc21)C1CCCCC1 (configuration not stated) | -6.56%
24 | Cc1cccc(-n2cnc3sc(C)c(C)c3c2=O)c1 | 3.09%
25 | O=C(O)c1ccc(COc2ccccc2/C=C2/NC(=O)N(c3cccc(Cl)c3)C2=O)cc1 | 6.55%
26 | COC(=O)c1ccc(COc2ccc(/C=N/Nc3cccc(C(=O)O)c3)cc2)cc1 | 8.5%

Row | SMILES | inhibition
27 | O=C1NC(=S)N/C1=C\c1ccccc1OCc1ccc(C(=O)O)cc1 | -6.96%
28 | CN1C(=O)S/C(=C\c2ccccc2OCc2ccc(C(=O)O)cc2)C1=O | 2.95%
29 | O=C(O)c1ccc(COc2ccc(CO)cc2Cl)cc1 | -1.37%
30 | C=CCc1cc(C=O)cc(OC)c1OCc1ccc(C(=O)O)cc1 | -5.83%
31 | COc1cc(/C=C2/NC(=O)NC2=O)cc(Br)c1OCc1ccc(C(=O)O)cc1 | -4.44%
32 | COC(=O)c1ccc(COc2ccccc2/C=N/NS(=O)(=O)c2ccccc2)cc1 | -8.06%
33 | Cc1cccc(C(=O)OCC(=O)Nc2c(C)n(C)n(-c3ccccc3)c2=O)c1O | -4.38%
34 | N#Cc1ccc(NC(=O)c2sc3cc(C(F)(F)F)cnc3c2-c2cccs2)cc1 | -3.46%
35 | CC(C)CN(C(=O)c1ccc(N2CCCC2=O)cc1)C1CCS(=O)(=O)C1 (configuration not stated) | 2.16%
36 | COc1ccc(N(C(=O)c2ccco2)C(C(=O)NC2CCCC2)c2ccc(OC)c(OC)c2)cc1 (configuration not stated) | -4.04%
37 | N#Cc1ccc2ccn(CC(=O)NCc3ccco3)c2c1 | -5.46%
38 | O=C(CCn1cnc2ccccc2c1=O)Nc1ccc(Cl)c(Cl)c1 | 1.31%
39 | COc1cccc(/C=N/Nc2ccc([N+](=O)[O-])cc2)c1O | -38.8%
40 | O=C(COc1ccccc1/C=C\c1nc(O)c([N+](=O)[O-])c(=O)[nH]1)Nc1ccccc1 | 2.19%
41 | CCOc1ccccc1/C=C\c1nc(O)c([N+](=O)[O-])c(=O)[nH]1 | 5.29%
42 | COc1cccc(/C=C/c2ccccn2)c1O | -0.77%
43 | CCCCCCSc1cc(-c2nc3cc(C)ccn3c2NC2CCCCC2)ccc1OC | -8.81%
44 | O=C(c1ccc(Cn2c(=O)[nH]c3ccsc3c2=O)cc1)N1CCN(c2ccccc2)CC1 | -1.16%
45 | COc1ccc(CN(C)C(=O)c2cccc(NS(=O)(=O)c3ccccc3)c2)c(OC)c1 | 0.32%
46 | O=C(CN(c1ccc(F)cc1)S(=O)(=O)c1ccccc1)NC1CCCCCC1 | 0%
47 | Cc1ccc(/C=C/c2nc3sc(C(=O)O)c(C)c3c(=O)[nH]2)cc1[N+](=O)[O-] | -2.44%
48 | COc1cccc(CNC(=O)Cn2ccc3cc(S(=O)(=O)N4CCCC4)ccc32)c1 | -0.45%
49 | COc1ccc(N(C(=O)Cn2nnc(-c3ccc(Cl)cc3)n2)C(C(=O)NCC2CCCO2)c2ccncc2)cc1 (configuration not stated) | -2.22%
50 | COc1ccc(/C=N/NC(=O)c2nn(-c3ccccc3)c(=O)c3c(N)scc23)cc1 | 50%
51 | CCOC(=O)c1nn(-c2ccccc2)c(=O)c2c(N)scc12 | 7.81%
52 | CCOC(=O)c1nn(-c2ccc(C)cc2)c(=O)c2c(N)scc12 | 12.4%
